Measured values published in PubChem BioAssay (Tox21).
Records with an inconclusive call do not appear. Where a call stands in place of a potency, no number is given. Some compounds were tested as several samples or in several runs, with calls that do not always agree. Calls of active or inactive are those of the source. Unless noted, calls follow the shape of the full dose curve.

How the values were obtained:
[1] = Nuclear factor erythroid 2-related factor 2/antioxidant responsive element (Nrf2/ARE) small molecule agonists: qHTS cell viability counter screen in human keratinocytes (AID 1919968; active = well fitted curve in the direction sought with a large enough effect in the repeat runs; an effect the other way counts as inactive or inconclusive; also: nearly all actives have a fitted effect of over 55% in size)
In short: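 Measured as CellTiter-Fluor fluorescence, this readout tracks cytotoxicity in the same wells as the ARE-luciferase screen. HaCaT reporter cells (1,500/well) received compounds after a 5 h pre-incubation and were exposed for 23 h.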

[2] = target: Gonadotropin-releasing hormone receptor (Homo sapiens) (UniProt P30968); experiment: Human gonadotropin-releasing hormone receptor (GnRHR) small molecule agonists, calcium flux assay in GnRHR-HEK293 cells (AID 1920063); also: nearly all actives have a fitted effect of over 35% in size
In short: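 Fluorescence kinetics (480 nm excitation, 540 nm emission; 3 min, 1 s steps) report calcium mobilisation in human GnRHR-HEK293 cells in agonist mode. Dye incubation: 1 h, 37 C.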

[3] = target: KiSS-1 receptor (Homo sapiens) (UniProt Q969F8); experiment: Human kisspeptin (KISS1R) small molecule agonists, calcium flux assay in KISS1R-HEK293 cells (AID 1920064; active = well fitted curve in the direction sought with a large enough effect in the repeat runs; an effect the other way counts as inactive or inconclusive)
In short: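 Measures KISS1R agonism through calcium-sensitive dye fluorescence in stably transfected HEK293 cells, read for 3 min after pin-tool compound delivery; 15-point titrations in triplicate.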

[4] = G protein-coupled receptor (GPCR) small molecule agonists, calcium flux assay: HEK293 wild type cell line counter screen (AID 1920065)
In short: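 Readout: fluorescence at 480 nm excitation/540 nm emission, sampled at 1 s intervals for 3 min. Cells had been cultured 18 h, then dye-loaded 1 h at 37 C before compound or ATP addition.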

[5] = p53 small molecule agonists, cell-based qHTS assay with human liver microsomes (AID 1963577)
In short: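 Compounds act here after metabolic activation: human liver microsomes and NADPH, both at 0.5 mg/mL final, were co-added to p53RE-bla cells. Incubation ran 16 h at 37 C, followed by LiveBLAzer detection.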

[6] = p53 small molecule agonists, cell-based qHTS assay with rat liver microsomes (AID 1963578)
In short: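 Read-out is beta-lactamase reporter fluorescence (LiveBLAzer, 2 h, room temperature, dark) in p53RE-bla cells treated 16 h at 37 C with compound, rat liver microsomes and NADPH, both 0.5 mg/mL final.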

[7] = p53 small molecule agonists, cell-based qHTS assay with human liver microsomes: qHTS cell viability counter screen (AID 1963579); also: nearly all actives have a fitted effect of over 45% in size; also: potency is read from the fitted curve at half-maximal effect
In short: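 Cells carrying the p53 response-element beta-lactamase reporter are treated for 16 h at 37 C with test compounds in the presence of human liver microsomes and NADPH (both 0.5 mg/mL final); ATP-based CellTiter-Glo luminescence then reports viability.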

[8] = p53 small molecule agonists, cell-based qHTS assay with rat liver microsomes: qHTS cell viability counter screen (AID 1963580); also: nearly all actives have a fitted effect of over 45% in size
In short: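 In HCT-116 cells carrying a p53 response element-bla reporter, compounds were metabolically activated in situ by rat liver microsomes with NADPH over 16 h. Cell ATP content then served as the cytotoxicity measure.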

[9] = p53 small molecule agonists, cell-based qHTS assay: qHTS cell viability counter screen (AID 1963581); also: nearly all actives have a fitted effect of over 45% in size
In short: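 In the same plates used for the p53 bla reporter, HCT-116 cells given compounds for 16 h at 37 C received CellTiter-Glo; luminescence was recorded 30 min later at room temperature.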

[10] = p53 small molecule agonists, cell-based qHTS assay (AID 1963582; active = well fitted activation curve with a large enough effect in the signal ratio in the repeat runs, not every such curve was filed as active; the % refers to the signal ratio)
In short: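 Compounds are pin-transferred in DMSO onto p53RE-bla cells and incubated 16 h at 37 C. The B/G FRET beta-lactamase substrate is then applied for 2 h at RT and fluorescence recorded.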

[11] = target: 5-hydroxytryptamine receptor 2A (Homo sapiens) (UniProt P28223); experiment: 5-hydroxytryptamine receptor 2A (HTR2A) small molecule antagonists, cell-based qHTS assay (AID 1963586); also: nearly all actives have a fitted effect of over 45% in size
In short: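 Antagonist-mode intracellular calcium assay: DOI (4 nM) added after 5 min compound pre-incubation at room temperature to dye-loaded HTR2A-CHO cells. Fluorescence followed for 3 min, sampled every second.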

[12] = target: 5-hydroxytryptamine receptor 2A (Homo sapiens) (UniProt P28223); experiment: 5-hydroxytryptamine receptor 2A (HTR2A) small molecule agonists, cell-based qHTS assay (AID 1963587); also: nearly all actives have a fitted effect of over 30% in size
In short: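 HTR2A-CHO cells, plated 18 h at 37 C/5% CO2, dye-loaded 1 h at 37 C; compounds in DMSO added by pin tool (agonist mode). Intracellular calcium flux read as kinetic fluorescence on FDSS over 2 min at 1 s intervals.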

[13] = target: Muscarinic acetylcholine receptor M1 (Homo sapiens) (UniProt P11229); experiment: Cholinergic receptor muscarinic 1 (CHRM1) small molecule antagonists, cell-based qHTS assay (AID 1963588); also: nearly all actives have a fitted effect of over 40% in size
In short: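 CHRM1-CHO calcium-flux assay, antagonist mode. Cells were seeded 18 h, dye-loaded 1 h at 37 C and given compound for 5 min at RT, then acetylcholine was added at 50nM. FDSS fluorescence was read 3 min; 15 concentrations, three runs.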

[14] = target: Muscarinic acetylcholine receptor M1 (Homo sapiens) (UniProt P11229); experiment: Cholinergic receptor muscarinic 1 (CHRM1) small molecule agonists, cell-based qHTS assay (AID 1963589); also: nearly all actives have a fitted effect of over 35% in size
In short: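 Each compound was tested at 15 concentrations across three independent runs on dye-loaded CHO cells stably expressing human CHRM1, reading intracellular calcium fluorescence kinetically at 1 sec intervals.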

[15] = cAMP Responsive Elements (CRE) small molecule agonists, cell-based qHTS assay (AID 1963590)
In short: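 Cell line: CRE-bla HEK 293T; medium DMEM/10% dialyzed FBS/0.1 mM NEAA/1 mM pyruvate/25 mM HEPES; 3 h compound exposure; beta-lactamase FRET readout after 2 h substrate loading at RT.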

[16] = cAMP Responsive Elements (CRE) small molecule antagonists, cell-based qHTS assay (AID 1963591; active = well fitted inhibition curve with a large enough effect in the signal ratio in the repeat runs, not every such curve was filed as active; the % refers to the signal ratio)
In short: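 Inhibition of NKH477-driven (0.25 uM final) CRE-beta-lactamase signal in HEK293T cells, 3 h compound exposure at 37 °C, detected by FRET substrate fluorescence.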

[17] = target: Beta-2 adrenergic receptor (Homo sapiens) (UniProt P07550); experiment: Adrenergic beta2 receptor (ADRB2) small molecule antagonists, cell-based qHTS assay (AID 1963592); also: nearly all actives have a fitted effect of over 50% in size; also: potency is read from the fitted curve at half-maximal effect
In short: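 Cells (CHO, stable ADRB2 overexpression) incubated 18-20hr at 37C; compounds added from DMSO; agonist mix (1nM isoproterenol, 100uM IBMX, 25uM Ro-20-1724) added; 0.5hr RT; d2-cAMP and anti-cAMP-cryptate added; 1hr RT; 665/615 nm read.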

[18] = target: Beta-2 adrenergic receptor (Homo sapiens) (UniProt P07550); experiment: Adrenergic beta2 receptor (ADRB2) small molecule agonists, cell-based qHTS assay (AID 1963593);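 also: CHO cells stably overexpressing human ADRB2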
In short: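 CHO cells stably over-expressing ADRB2 were plated overnight at 37C, then dosed with compounds plus a stimulation mix containing 100uM IBMX and 25uM Ro-20-1724 for 0.5hr at room temperature. cAMP was measured by HTRF competition, 1hr.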

[19] = target: D(2) dopamine receptor (Homo sapiens) (UniProt P14416); experiment: Dopamine D2 receptor (DRD2) small molecule agonists, cell-based qHTS assay (AID 1963594); also: nearly all actives have a fitted effect of over 35% in size
In short: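 HEK293 cells stably expressing DRD2 were cultured 24 h at 37 C, then given Ro20-1724 (0.1 mM final) and compounds for 10 min at room temperature. NKH477 (200nM) was then added for 30 min. cAMP was read by HTRF.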

[20] = target: D(2) dopamine receptor (Homo sapiens) (UniProt P14416); experiment: Dopamine D2 receptor (DRD2) small molecule antagonists, cell-based qHTS assay (AID 1963595; active = well fitted inhibition curve with a large enough effect in the signal ratio in the repeat runs, with a control signal flat; the % refers to the signal ratio)
In short: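 HEK293 cells stably expressing DRD2, preincubated with 0.1 mM Ro20-1724 and compounds 10 min, were stimulated with 200 nM NKH477 plus 12 nM quinpirole for 30 min at room temperature; cAMP measured by HTRF (665/620 nm).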

Sequence of Gonadotropin-releasing hormone receptor (Homo sapiens) (P30968 whole entry, looked up): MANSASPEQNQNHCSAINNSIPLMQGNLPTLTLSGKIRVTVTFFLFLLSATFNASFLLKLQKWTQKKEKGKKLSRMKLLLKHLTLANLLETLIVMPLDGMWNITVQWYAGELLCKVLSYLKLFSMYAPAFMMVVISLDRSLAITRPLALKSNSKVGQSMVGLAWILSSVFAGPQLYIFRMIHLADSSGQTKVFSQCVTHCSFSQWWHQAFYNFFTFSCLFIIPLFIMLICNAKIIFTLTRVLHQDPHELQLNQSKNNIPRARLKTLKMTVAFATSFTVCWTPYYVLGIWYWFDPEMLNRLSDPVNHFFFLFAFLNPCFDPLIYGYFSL
Sequence of 5-hydroxytryptamine receptor 2A (Homo sapiens) (P28223 whole entry, looked up): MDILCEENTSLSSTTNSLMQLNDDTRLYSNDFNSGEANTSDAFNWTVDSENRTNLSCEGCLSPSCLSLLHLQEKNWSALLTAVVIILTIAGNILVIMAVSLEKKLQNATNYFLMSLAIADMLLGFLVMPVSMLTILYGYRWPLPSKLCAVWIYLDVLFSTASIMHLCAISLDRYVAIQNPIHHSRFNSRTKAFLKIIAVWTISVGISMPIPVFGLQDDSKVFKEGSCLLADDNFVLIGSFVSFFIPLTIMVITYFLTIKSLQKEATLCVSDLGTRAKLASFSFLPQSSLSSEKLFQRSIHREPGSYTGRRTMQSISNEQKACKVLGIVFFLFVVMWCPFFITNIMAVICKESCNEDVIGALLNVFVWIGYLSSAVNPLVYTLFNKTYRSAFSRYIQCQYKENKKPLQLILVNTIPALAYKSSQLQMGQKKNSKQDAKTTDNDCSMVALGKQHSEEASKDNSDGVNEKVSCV
Sequence of KiSS-1 receptor (Homo sapiens) (Q969F8 whole entry, looked up): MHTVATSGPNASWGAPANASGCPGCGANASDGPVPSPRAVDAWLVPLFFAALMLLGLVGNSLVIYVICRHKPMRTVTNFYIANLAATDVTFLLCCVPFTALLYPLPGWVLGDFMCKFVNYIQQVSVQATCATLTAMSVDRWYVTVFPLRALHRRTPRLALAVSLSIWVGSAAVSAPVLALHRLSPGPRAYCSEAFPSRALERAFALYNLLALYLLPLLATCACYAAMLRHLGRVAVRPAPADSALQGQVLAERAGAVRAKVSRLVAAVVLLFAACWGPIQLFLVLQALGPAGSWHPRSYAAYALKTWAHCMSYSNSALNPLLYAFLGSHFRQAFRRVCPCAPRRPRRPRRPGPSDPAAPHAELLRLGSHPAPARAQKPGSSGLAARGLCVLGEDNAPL
Sequence of Muscarinic acetylcholine receptor M1 (Homo sapiens) (P11229 whole entry, looked up): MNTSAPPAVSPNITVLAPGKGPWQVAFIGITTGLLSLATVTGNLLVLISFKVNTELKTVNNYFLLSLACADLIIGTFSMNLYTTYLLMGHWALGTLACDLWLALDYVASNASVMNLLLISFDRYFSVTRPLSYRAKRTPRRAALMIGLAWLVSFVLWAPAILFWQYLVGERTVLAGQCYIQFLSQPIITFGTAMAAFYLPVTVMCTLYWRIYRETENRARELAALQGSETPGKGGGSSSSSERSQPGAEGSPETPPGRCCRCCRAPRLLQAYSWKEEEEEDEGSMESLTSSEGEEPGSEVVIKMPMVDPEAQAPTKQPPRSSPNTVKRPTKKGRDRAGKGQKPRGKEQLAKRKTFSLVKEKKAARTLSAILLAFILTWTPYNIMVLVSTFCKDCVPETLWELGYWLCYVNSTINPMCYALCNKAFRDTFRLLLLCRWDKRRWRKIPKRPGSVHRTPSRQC
Sequence of Beta-2 adrenergic receptor (Homo sapiens) (P07550 whole entry, looked up): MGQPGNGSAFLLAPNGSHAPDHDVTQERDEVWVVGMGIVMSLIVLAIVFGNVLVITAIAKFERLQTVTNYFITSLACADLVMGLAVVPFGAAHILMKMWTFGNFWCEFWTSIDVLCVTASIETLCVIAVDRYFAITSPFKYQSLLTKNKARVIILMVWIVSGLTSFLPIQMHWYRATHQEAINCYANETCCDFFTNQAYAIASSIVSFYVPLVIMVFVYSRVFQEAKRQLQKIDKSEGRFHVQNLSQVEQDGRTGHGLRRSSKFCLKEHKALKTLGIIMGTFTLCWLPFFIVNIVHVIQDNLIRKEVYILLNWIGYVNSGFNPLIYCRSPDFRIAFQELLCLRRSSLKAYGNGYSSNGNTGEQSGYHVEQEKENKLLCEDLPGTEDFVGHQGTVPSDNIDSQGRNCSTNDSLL
Sequence of D(2) dopamine receptor (Homo sapiens) (P14416 whole entry, looked up): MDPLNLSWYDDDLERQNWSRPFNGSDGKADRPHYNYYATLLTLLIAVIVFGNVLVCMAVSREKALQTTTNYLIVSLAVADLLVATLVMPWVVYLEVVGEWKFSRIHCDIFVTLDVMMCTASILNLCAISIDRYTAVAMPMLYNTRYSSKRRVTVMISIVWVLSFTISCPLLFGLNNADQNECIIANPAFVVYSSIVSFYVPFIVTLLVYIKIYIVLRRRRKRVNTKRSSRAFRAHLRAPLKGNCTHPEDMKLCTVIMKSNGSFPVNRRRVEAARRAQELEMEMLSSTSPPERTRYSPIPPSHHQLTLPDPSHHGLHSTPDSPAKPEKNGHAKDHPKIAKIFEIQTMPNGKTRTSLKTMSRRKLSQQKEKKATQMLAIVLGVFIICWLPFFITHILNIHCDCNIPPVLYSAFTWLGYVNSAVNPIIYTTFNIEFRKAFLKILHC

SMILES | Potency [1] | Potency [2] | Potency [3] | Potency [4] | Potency [5] | Potency [6] | Potency [7] | Potency [8] | Potency [9] | Potency [10] | Potency [11] | Potency [12] | Potency [13] | Potency [14] | Potency [15] | Potency [16] | Potency [17] | Potency [18] | Potency [19] | Potency [20]
CC(C)(C)C(=O)CCl | inactive | inactive | inactive | inactive | inactive | inactive | inactive | inactive | inactive | inactive | inactive | inactive | inactive | inactive | inactive | inactive | inactive | inactive | inactive | inactive
COc1ccc2c(c1OC)C(=O)O[C@@H]2[C@H]1c2cc3c(cc2CCN1C)OCO3 | inactive | inactive | inactive | inactive | inactive | inactive | inactive | inactive | inactive | inactive | inactive | inactive | inactive | inactive | inactive | inactive | inactive |  | inactive | inactive
COc1cc2c(cc1OC)[C@@]13CCN4CC5=CCO[C@H]6CC(=O)N2[C@H]1[C@H]6[C@H]5C[C@H]43 | inactive | inactive | inactive | inactive | inactive | inactive | inactive | inactive | inactive | inactive | inactive |  | inactive |  | inactive | inactive | inactive |  | inactive | 
Sc1ccccc1Cl | inactive | inactive | inactive | inactive | inactive | inactive | inactive | inactive | inactive |  | inactive | inactive | inactive | inactive | inactive | inactive | inactive |  | inactive | inactive
CCC1(c2ccccc2)CCC(=O)NC1=O (centres undefined) | inactive | inactive | inactive | inactive | inactive | inactive | inactive | inactive | inactive | inactive | inactive | inactive | inactive | inactive | inactive | inactive | inactive |  |  | inactive
O=C(CCl)c1ccccc1 | inactive | inactive | inactive | inactive | inactive | inactive | inactive | inactive | inactive |  | inactive | inactive | inactive | inactive | inactive | inactive | inactive |  | inactive | inactive
CCC1(CC)C(=O)C=CNC1=O | inactive | inactive | inactive | inactive | inactive | inactive | inactive | inactive | inactive |  | inactive | inactive | inactive | inactive | inactive | inactive | inactive |  | inactive | inactive
C[C@]12CCC(=O)C[C@@H]1CC[C@@H]1[C@@H]2CC[C@]2(C)[C@@H](O)CC[C@@H]12 | inactive | inactive | inactive | inactive | inactive | inactive | 35.9 µM (active) and inactive | inactive | inactive | inactive |  |  |  |  |  |  | 9.7 µM (active) |  | inactive | inactive
CC(C)C(=O)OCC(C)(C)C(OC(=O)C(C)C)C(C)C (centres undefined) | inactive | inactive | inactive | inactive | inactive | inactive | inactive | inactive | inactive | inactive | inactive | inactive | inactive | inactive | inactive | inactive | inactive | inactive | inactive | inactive
S=C1NCCN1 | inactive | inactive | inactive | inactive | inactive | inactive | inactive | inactive | inactive | inactive | inactive | inactive | inactive | inactive | inactive | inactive | inactive |  | inactive | 
CON(C)C(=O)Nc1ccc(Cl)c(Cl)c1 | inactive | inactive | inactive | inactive | inactive | inactive | inactive | inactive | inactive | inactive | inactive | inactive | inactive |  | inactive | inactive | inactive | inactive | inactive | inactive
Cc1cccc([N+](=O)[O-])c1 | inactive | inactive | inactive | inactive | inactive | inactive | inactive | inactive | inactive | inactive | inactive | inactive | inactive | inactive | inactive | inactive | inactive | inactive | inactive | inactive
ClCCN1CCOCC1 | inactive | inactive | inactive | inactive | inactive | inactive | inactive | inactive | inactive | inactive | inactive | inactive | inactive | inactive | inactive | inactive | inactive |  | inactive | inactive
COc1cccc(C=O)c1 | inactive | inactive | inactive | inactive | inactive | inactive | inactive | inactive | inactive | inactive | inactive | inactive |  | inactive | inactive | inactive | inactive |  | inactive | inactive
